Bioassay records (PubChem)
An excerpt weighted towards active compounds, which were near 7.4% of everything screened.
hNpr1 antagonist: Natriuretic polypeptide receptor (hNpr1) antagonism - Primary qHTS. Atrial natriuretic peptide receptor 1 (Homo sapiens), P16066. HEK293 hNpr1 GloSensor cGMP, ANP-stimulated luminescence. Potency, µM (series often up to 46.3 µM), for inactives: at the top dose activity change, negative = inhibition, actives largely listed as inhibitors. 76,000 tested, 1.6% active. AID 1347048, 2019; calls by dose curve; further: nearly all actives have a fitted effect of over 60% in size
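Compound pre-incubated 30 min at room temperature on GloSensor-loaded HEK293 cells stably carrying hNpr1 and the pGS-40F cGMP biosensor. Stimulation uses hNppA at 0.1 nM final; luminescence is taken at baseline and 20 min post-agonist.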
SNCA viab count: GF-AFC viability counterscreen for inhibitors of alpha-synuclein gene (SNCA) expression; HEK-293-SNCA-luc viability, GF-AFC fluorescence, 24 h; Potency, µM (top dose mostly 57.1 µM), without a hit: at the top dose activity change, negative = cytotoxicity, most hits filed as cytotoxic; 150,000 tested, 0.12% active; AID 1671193, 2021;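 further: 0% = DMSO-treated cells and -100% = medium-only wells without cells; nearly all actives have a fitted effect of over 30% in size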
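HEK-293-SNCA-luc cells (1500/well) plated 24 h, then exposed 24 h to a dilution series; GF-AFC added 30 min at 37C, fluorescence 405/540 nm; normalised to medium-only and DMSO wells, Hill fit.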
NIH3T3 tox: Cytotoxic Profiling in NIH 3T3 Cell Line of Diverse Libraries Using Quantitative High-Throughput Screening; NIH 3T3 viability, CellTiter-Glo ATP luminescence, 48-72 h; Potency, µM (highest dose often 96.7 µM), for the others: top-dose activity change, negative = cytotoxicity, most hits filed as inhibitors; 94,000 tested, 4.3% active; AID 1345082, 2018; further: nearly all actives have a fitted effect of over 55% in size
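First NIH 3T3 cells are plated at 400 cells/well; next compound is pinned in; then plates incubate 48 or 72 hr at 37 °C; finally CellTiter-Glo is added and luminescence read after 10 min.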
HEK cytotox: Cytotoxic Profiling in HEK 293 Cell Line of Diverse Libraries Using Quantitative High-Throughput Screening. HEK 293 viability, ATP luminescence (CellTiter-Glo), 48-72 h. Potency, µM (titrated, usually from 115 µM), without a hit: top-dose activity change, negative = cytotoxicity, actives largely listed as inhibitors. 94,000 tested, 6.6% active. AID 1345083, 2018; further: nearly all actives have a fitted effect of over 60% in size
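Cytotoxicity was scored by loss of ATP-coupled luminescence (CellTiter-Glo) in HEK 293 cells. Compound treatment ran 48 or 72 hr at 37 degree Celsius, 5% CO2, 95% humidity.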
SNCA expr inhib: Primary qHTS assay for inhibitors of alpha-synuclein gene (SNCA) expression; HEK-293 SNCA-luciferase knock-in, luminescence, 24 h; Potency, µM (doses to about 57.2 µM), for the others: at the highest dose activity change, negative = inhibition, usual class: inhibitors; 140,000 tested, 0.17% active; AID 1671194, 2021;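 further: plate controls were DMSO cells for no effect and cell-free wells for full effect; nearly all actives have a fitted effect of over 45% in size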
Luciferase inh: Firefly luciferase inhibition profiling of diverse chemical library using quantitative high-throughput screening; purified P. pyralis luciferase, luminescence, biochemical; Potency, µM (highest dose often 115 µM), actives largely listed as inhibitors; 76,000 tested, 2.5% active; further: nearly all actives have a fitted effect of over 65% in size
Target sequence (P08659 whole entry, looked up): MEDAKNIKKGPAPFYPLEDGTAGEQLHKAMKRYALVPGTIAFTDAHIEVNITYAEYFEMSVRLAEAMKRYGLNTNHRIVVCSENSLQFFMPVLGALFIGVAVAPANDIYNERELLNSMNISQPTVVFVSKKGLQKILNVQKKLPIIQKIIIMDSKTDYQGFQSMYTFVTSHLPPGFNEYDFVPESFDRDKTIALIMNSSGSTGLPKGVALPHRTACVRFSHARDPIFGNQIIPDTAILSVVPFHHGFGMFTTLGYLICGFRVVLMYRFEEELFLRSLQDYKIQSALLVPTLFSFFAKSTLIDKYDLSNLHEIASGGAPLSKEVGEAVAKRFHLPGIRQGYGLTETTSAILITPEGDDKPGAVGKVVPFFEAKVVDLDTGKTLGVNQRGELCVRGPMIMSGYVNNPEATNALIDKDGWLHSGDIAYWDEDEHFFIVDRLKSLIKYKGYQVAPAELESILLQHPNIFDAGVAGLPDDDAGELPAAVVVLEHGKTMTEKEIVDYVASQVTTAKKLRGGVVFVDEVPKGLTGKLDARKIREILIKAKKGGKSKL
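Inhibitors were tested against purified firefly luciferase in a biochemical, low-substrate format (both substrates at 10uM) and luminescence measured with a CCD imager.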
Active calls of the source: *; [ ] = another dose, or the depositor's remark. Unless noted, the call rests on the fitted dose curve; in most records, active means well fitted curve in the direction sought with a large enough effect; inconclusive means small, poorly fitted or top-dose-only effect, or another doubt; inactive means no such curve, though single readings can be large; an effect the other way counts as inactive or inconclusive. Unless noted, on the % scale 0 is the no-effect control and ±100 the full control effect; potency means the concentration at half of the fitted maximal effect.

Results for O=C(NCCc1ccccc1)N1CCC(Cc2nncn2CC2CC2)CC1 ?
SNCA viab count: -5%; NIH3T3 tox: -8%; HEK cytotox: 4%; SNCA expr inhib: 31%

Results for COc1ccc(CN2C=C(C(=O)OCc3nc(-c4ccc(F)cc4)no3)C(C)=NS2(=O)=O)cc1 ?
hNpr1 antagonist: inconclusive; SNCA viab count: -19%; NIH3T3 tox: inconclusive; HEK cytotox: inconclusive; SNCA expr inhib: inconclusive; Luciferase inh: inactive

What do the screens show for `CCNC(=O)N[C@@H]1C=C[C@@H](c2c(C)nn(-c3ccccc3[N+](=O)[O-])c2C)C1`?
hNpr1 antagonist: -27%[70.6 µM]; SNCA viab count: -1%[87.6 µM]; NIH3T3 tox: -26%[174 µM]; HEK cytotox: inconclusive; SNCA expr inhib: 62%[87.6 µM]; Luciferase inh: inconclusive

Results for COc1ccccc1C(=O)Nc1cc(-c2ccncc2)nn1C ?
SNCA viab count: -6%[87.6 µM]; NIH3T3 tox: inconclusive; HEK cytotox: inconclusive; SNCA expr inhib: 53%[87.6 µM]

What do the screens show for `COCC(=O)NC[C@@H]1C=C(C)[C@H](Cc2nc3ccc(F)cc3[nH]2)C[C@H]1C(C)C`?
hNpr1 antagonist: -15%[70.6 µM]; SNCA viab count: inconclusive; NIH3T3 tox: 50µM*; HEK cytotox: inconclusive; SNCA expr inhib: -26%[87.6 µM]; Luciferase inh: inactive

Results for Cc1nn(-c2ccccc2)c2c1C(C)N(CC1CN(C(=O)NC(C)C)C1)C2=O (stereo unspecified) ?
NIH3T3 tox: -20%; HEK cytotox: -6%

How did Cc1cc(C)cc(NC(=O)Cn2c(-c3cccc(Cl)c3)nc(C)c(CCO)c2=O)c1 do in these assays?
hNpr1 antagonist: 5%; SNCA viab count: -8%; NIH3T3 tox: -12%; HEK cytotox: inconclusive; SNCA expr inhib: 8%; Luciferase inh: inactive

How did COc1ccccc1CCNC(=O)c1cc2ccccn2n1 do in these assays?
SNCA viab count: 3%; SNCA expr inhib: 195%

What do the screens show for `COC(=O)[C@H](Cc1ccc(OC)cc1)NC(=O)[C@H]1CN(C(C)=O)CCN1S(=O)(=O)c1ccccc1`?
hNpr1 antagonist: 3%; SNCA viab count: -1%; NIH3T3 tox: 45µM*; HEK cytotox: inactive; SNCA expr inhib: 2%; Luciferase inh: inactive

Results for CC1=C[C@@H](CNC(=O)c2cccnc2)[C@H](C(C)C)C[C@H]1CC(=O)NCc1ccccn1 ?
hNpr1 antagonist: -1%[70.6 µM]; SNCA viab count: 4%[87.6 µM]; NIH3T3 tox: 0%[174 µM]; HEK cytotox: -22%[172 µM]; SNCA expr inhib: 46%[87.6 µM]; Luciferase inh: inconclusive

How did Cc1noc(C)c1[S+](=O)([O-])NC1CCCN(Cc2ccc(-c3cncnc3)cc2)C1 (stereo unspecified) do in these assays?
SNCA viab count: -2%[12.5 µM]; NIH3T3 tox: -21%; HEK cytotox: inconclusive; SNCA expr inhib: 14%

Results for O=C(C1CCCN(c2nc(-c3ccccc3)nc3c2CCC3)C1)N1CCNCC1 (stereo unspecified) ?
hNpr1 antagonist: 0%; SNCA viab count: -23%; NIH3T3 tox: inconclusive; HEK cytotox: inconclusive; SNCA expr inhib: 10%; Luciferase inh: inactive

Results for O=C(C1CC=CCC1)N1CCc2[nH]nc(-c3ccc(C(F)(F)F)cc3)c2C1 (stereo unspecified) ?
hNpr1 antagonist: -6%; SNCA viab count: -3%; NIH3T3 tox: inconclusive; HEK cytotox: 25µM*; SNCA expr inhib: -8%; Luciferase inh: inactive

Results for COc1ccc(Nc2ccnc(N3CCC(C(=O)NCc4ccccc4OC)CC3)n2)cc1 ?
SNCA viab count: -16%[12.5 µM]; NIH3T3 tox: 32µM*; HEK cytotox: 28µM*; SNCA expr inhib: -20%

How did O=C(O)c1ccc(CN2C[C@H](O)C[C@H]2c2nc(-c3ccc4c(c3)OCO4)no2)cc1 do in these assays?
hNpr1 antagonist: -2%[70.6 µM]; SNCA viab count: -14%[87.6 µM]; NIH3T3 tox: -14%[174 µM]; HEK cytotox: -1%[172 µM]; SNCA expr inhib: 5%[87.6 µM]; Luciferase inh: inconclusive

How did COc1ccccc1CN[C@H]1CC(C)(C)[C@@H]2C[C@@](C)(O)CC[C@]12CCC(=O)NCCc1c[nH]c2ccccc12 do in these assays?
hNpr1 antagonist: -14%; SNCA viab count: inconclusive; NIH3T3 tox: 28µM*; HEK cytotox: 28µM*; SNCA expr inhib: inconclusive; Luciferase inh: inactive

How did O=C(N[C@@H]1CN(Cc2ccc(Cl)c(F)c2)C[C@H]1CO)C1CCC1 do in these assays?
hNpr1 antagonist: 3%; SNCA viab count: 1%; NIH3T3 tox: -13%; HEK cytotox: inconclusive; SNCA expr inhib: 33%; Luciferase inh: inactive

How did CC(C)NC(=O)c1cc(-c2ccc(F)cc2)cn1C do in these assays?
hNpr1 antagonist: 7%; SNCA viab count: 6%; NIH3T3 tox: -5%; HEK cytotox: -1%; SNCA expr inhib: 4%; Luciferase inh: inactive

Results for CNC(=O)C1CCCN1Cc1cccc(-c2ccc(C)c(Cl)c2)c1 (stereo unspecified) ?
NIH3T3 tox: 35µM*; HEK cytotox: 25µM*

How did O=C(N[C@H]1CCN2C(=O)c3cc(-c4ccc(Cl)cc4)ccc3NC(=O)[C@H]12)c1cccs1 do in these assays?
hNpr1 antagonist: -15%; SNCA viab count: -12%; NIH3T3 tox: inconclusive; HEK cytotox: inconclusive; SNCA expr inhib: 12%; Luciferase inh: 11µM*

Results for O=C(NCCC1=CCCCC1)C1CCN(C(=O)c2ncn3c2COC(c2ccc(F)cc2)C3)CC1 (stereo unspecified) ?
hNpr1 antagonist: -6%; SNCA viab count: inconclusive; NIH3T3 tox: -23%; HEK cytotox: -13%; SNCA expr inhib: inconclusive; Luciferase inh: 22µM*

What do the screens show for `Cc1ccc(-c2cccc(CN3CCCC3C(=O)NCc3cccc(Cl)c3)c2)cc1Cl` (stereo unspecified)?
NIH3T3 tox: 35µM*; HEK cytotox: 40µM*

Results for CCN1c2cc(C(=O)Nc3ccc(Br)cc3)ccc2C(=O)N2CCCC21 (stereo unspecified) ?
hNpr1 antagonist: -2%; SNCA viab count: -1%[12.5 µM]; NIH3T3 tox: inactive; HEK cytotox: 40%; SNCA expr inhib: 32%; Luciferase inh: inactive

Results for COc1ccc(CN2CC(Oc3ccc(F)cc3C)C2)cc1 ?
hNpr1 antagonist: -13%[70.6 µM]; SNCA viab count: -26%[87.6 µM]; NIH3T3 tox: 40µM*; HEK cytotox: 71µM*; SNCA expr inhib: -20%[87.6 µM]; Luciferase inh: inactive

How did COc1ccccc1C(=O)N1CCCn2nc(C)c(-c3ccccc3Oc3ccccc3)c21 do in these assays?
hNpr1 antagonist: -3%[70.6 µM]; SNCA viab count: 4%[87.6 µM]; NIH3T3 tox: inconclusive; HEK cytotox: 100µM*; SNCA expr inhib: -5%[87.6 µM]; Luciferase inh: inactive
